Measured values as given in PubChem BioAssay AID1159580 (chemical genetic matrix, 2015).
Where “and” joins values, the source holds several entries; their conditions need not be identical. Equal entries are not always repeated. Screen size: about 5,500 compounds; about 2,000 (36%) were called active. Roughly 18% stayed inconclusive and do not appear here. Cut-off read from the data, not from the text of the source: active = normalized growth mostly below about 0.91 (no sharp cut-off); inconclusive = no clear call, values can overlap the other calls; inactive = mostly above about 0.92. Some of the results follow.

Test: chemical genetic growth profiling, strain panel (AID 1159580);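 note: tested at 20 µM; growth read once vehicle control cultures reached saturation at 30 °C; 1 = growth at the plate median or of vehicle wells; lower values mean less growth of the strain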
Conditions: S. cerevisiae deletion strains, growth OD

Measured: normalized growth

O=C(Oc1cc(O)cc2c1C[C@@H](OC(=O)c1cc(O)c(O)c(O)c1)[C@@H](c1cc(O)c(O)c(O)c1)O2)c1cc(O)c(O)c(O)c1
inactive: locus YAL021C, strain ccr4, stronger effect = lower value 1.01 | locus YAL026C, strain drs2, stronger effect = lower value 0.988 | locus YAL030W, strain snc1, stronger effect = lower value 1.01 | locus YBL061C, strain skt5, stronger effect = lower value 1.01 | locus YBR009C, strain hhf1, stronger effect = lower value 1.01 | locus YBR021W, strain FUR4, stronger effect = lower value 1.05 | locus YBR023C, strain chs3, stronger effect = lower value 1.02 | locus YBR171W, strain sec66, stronger effect = lower value 0.994 | locus YBR231C, strain swc5, stronger effect = lower value 1.02 | locus YBR279W, strain paf1, stronger effect = lower value 1.01 | locus YCL011C, strain gbp2, stronger effect = lower value 0.979 | locus YCL016C, strain dcc1, stronger effect = lower value 1.01 | locus YCL061C, strain MRC1, stronger effect = lower value 0.983 | locus YCL069W, strain vba3, stronger effect = lower value 0.992 | locus YCR088W, strain abp1, stronger effect = lower value 0.992 | locus YDL005C, strain med2, stronger effect = lower value 1.01 | locus YDL040C, strain nat1, stronger effect = lower value 0.998 | locus YDR001C, strain nth1, stronger effect = lower value 0.986 | locus YDR069C, strain doa4, stronger effect = lower value 1 | locus YDR137W, strain rgp1, stronger effect = lower value 0.99 | locus YDR159W, strain sac3, stronger effect = lower value 1.04 | locus YDR195W, strain ref2 1 | locus YDR297W, strain sur2, stronger effect = lower value 1.02 | locus YDR334W, strain swr1, stronger effect = lower value 0.996 | locus YDR335W, strain msn5, stronger effect = lower value 1.01 | locus YDR392W, strain spt3, stronger effect = lower value 1.02 | locus YEL003W, strain gim4, stronger effect = lower value 0.983 | locus YEL037C, strain rad23, stronger effect = lower value 0.982 | locus YEL061C, strain CIN8 (second series), stronger effect = lower value 1 | locus YER015W, strain faa2, stronger effect = lower value 0.989 | locus YER016W, strain bim1, stronger effect = lower value 1.02 | locus YER110C, stronger effect = lower value 0.956 | locus YER111C, strain swi4, stronger effect = lower value 0.974 | locus YER155C, strain BEM2 (second series), stronger effect = lower value 0.975 | locus YFR010W, strain ubp6, stronger effect = lower value 0.997 | locus YGL078C, strain dbp3, stronger effect = lower value 0.99 | locus YGL167C, strain pmr1, stronger effect = lower value 1.01 | locus YGL173C, strain kem1, stronger effect = lower value 1.02 | locus YGL227W, strain vid30, stronger effect = lower value 0.994 | locus YGL240W, strain doc1, stronger effect = lower value 1.05 | locus YGL253W, strain hxk2, stronger effect = lower value 1.03 | locus YHR013C, strain ard1, stronger effect = lower value 1.02 | locus YHR027C, strain rpn1, stronger effect = lower value 1.02 | locus YHR030C, strain SLT2, stronger effect = lower value 1.01 | locus YHR079C, strain IRE1, stronger effect = lower value 1 | locus YHR094C, strain hxt1, stronger effect = lower value 0.932 | locus YHR142W, strain chs7, stronger effect = lower value 1.01 | locus YIL125W, strain kgd1, stronger effect = lower value 0.958 | locus YJL092W, strain hpr5, stronger effect = lower value 0.989 | locus YJL095W, strain BCK1 (second series), stronger effect = lower value 1.02 | locus YJL115W, strain asf1, stronger effect = lower value 1 | locus YJL129C, strain trk1, stronger effect = lower value 1.03 | locus YJL154C, strain vps35, stronger effect = lower value 0.988 | locus YJL164C, strain tpk1, stronger effect = lower value 1.01 | locus YJL166W, strain qcr8, stronger effect = lower value 1.04 | locus YJL168C, strain set2, stronger effect = lower value 0.937
0.115 (active) and 0.99 (inactive): locus YJL095W, strain BCK1, stronger effect = lower value
active: locus YBR229C, strain ROT2, stronger effect = lower value 0.482 | locus YCL029C, strain bik1, stronger effect = lower value 0.668 | locus YDL035C, strain GPR1, stronger effect = lower value 0.133 | locus YDL074C, strain BRE1, stronger effect = lower value 0.334 | locus YDL101C, strain DUN1, stronger effect = lower value 0.147 | locus YDL185W, strain tfp1, stronger effect = lower value 0.872 | locus YDL192W, strain arf1, stronger effect = lower value 0.638 | locus YDR101C, strain arx1, stronger effect = lower value 0.806 | locus YDR162C, strain NBP2, stronger effect = lower value 0.0879 | locus YDR318W, strain mcm21, stronger effect = lower value 0.736 | locus YDR388W, stronger effect = lower value 0.759 | locus YDR502C, strain sam2, stronger effect = lower value 0.52 | locus YEL061C, strain CIN8, stronger effect = lower value 0.438 | locus YER155C, strain BEM2, stronger effect = lower value 0.775 | locus YER167W, strain BCK2, stronger effect = lower value 0.492 | locus YGL086W, strain mad1, stronger effect = lower value 0.431 | locus YGL248W, strain PDE1, stronger effect = lower value 0.24 | locus YGR078C, strain PAC10, stronger effect = lower value 0.621 | locus YGR135W, strain pre9, stronger effect = lower value 0.62 | locus YGR252W, strain gcn5, stronger effect = lower value 0.658 | locus YHR079C, strain IRE1 (second series), stronger effect = lower value 0.79 | locus YHR129C, strain ARP1, stronger effect = lower value 0.337 | locus YHR200W, strain rpn10, stronger effect = lower value 0.661 | locus YIL066C, strain RNR3, stronger effect = lower value 0.096 | locus YIL073C, strain SPO22, stronger effect = lower value 0.241 | locus YIR030C, strain dcg1, stronger effect = lower value 0.889 | locus YJL134W, strain LCB3, stronger effect = lower value 0.551 | locus YJL187C, strain SWE1 (second series), stronger effect = lower value 0.104
